Measured values as given in PubChem BioAssay (EPA / NIEHS).
Records with an inconclusive call do not appear. Calls of active or inactive are those of the source. How the source made its calls, unless noted: active means hit-call score of the fitted dose curve at least 0.9, where 1 is the maximum; inconclusive means response in the unintended direction; inactive means score below 0.9.

Target: Estrogen receptor beta (Homo sapiens) (UniProt Q92731)
Test: OT_ER_ERbERb_0480: Odyssey Thera (OT) 8-hour HEK293T Protein-Complementation Assay for Estrogen Receptor-beta/-beta Homodimer (AID 2283357);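 further: active means signal gain over DMSO baseline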
Settings: not given
Method in brief: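 Fluorescence gain from complemented reporter fragments on ER-beta LBD homodimer in HEK293T was quantified against DMSO controls after 8 h treatment, fixation in 4% formaldehyde and Draq5 staining.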

Sequence of Estrogen receptor beta (Homo sapiens) (Q92731 whole entry, looked up): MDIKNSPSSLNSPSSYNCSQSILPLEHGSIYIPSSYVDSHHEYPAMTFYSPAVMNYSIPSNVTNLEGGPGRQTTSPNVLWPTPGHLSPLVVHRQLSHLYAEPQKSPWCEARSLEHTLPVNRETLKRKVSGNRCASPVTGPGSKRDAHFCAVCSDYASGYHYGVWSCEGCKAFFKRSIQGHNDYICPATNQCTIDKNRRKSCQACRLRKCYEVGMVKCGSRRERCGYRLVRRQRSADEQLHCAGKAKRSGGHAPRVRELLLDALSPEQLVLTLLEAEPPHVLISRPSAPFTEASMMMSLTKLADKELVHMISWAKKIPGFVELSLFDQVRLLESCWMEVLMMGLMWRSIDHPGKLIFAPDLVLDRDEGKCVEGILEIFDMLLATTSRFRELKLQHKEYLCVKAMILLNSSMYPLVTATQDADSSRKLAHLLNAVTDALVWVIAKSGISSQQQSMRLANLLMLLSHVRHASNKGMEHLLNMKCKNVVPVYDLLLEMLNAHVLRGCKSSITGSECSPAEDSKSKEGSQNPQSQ

| SMILES | AC50 | outcome |
| --- | --- | --- |
| CC(C)c1ccc(O)cc1 | 57.9 µM (active) |  |
| CC(C)(c1cc(Cl)c(O)c(Cl)c1)c1cc(Cl)c(O)c(Cl)c1 |  | inactive |
| CCC1CCC(=O)O1 (centres undefined) |  | inactive |
| C=CCN(CC=C)C(=O)C(Cl)Cl |  | inactive |
| CC[N+](=O)[O-] |  | inactive |
| CC(Cc1ccc(C(C)(C)C)cc1)CN1C[C@@H](C)O[C@@H](C)C1 (some centres undefined) |  | inactive |
| CC(C)(O)C#N |  | inactive |
| c1ccc(P(c2ccccc2)c2ccccc2)cc1 | 25.4 µM (active) |  |
| O=C1Nc2ccc(Cl)cc2C(c2ccccc2)=NC1O (centres undefined) |  | inactive |

Target: Bile acid receptor (Homo sapiens) (UniProt Q96RI1)
Sequence (Q96RI1 whole entry, looked up): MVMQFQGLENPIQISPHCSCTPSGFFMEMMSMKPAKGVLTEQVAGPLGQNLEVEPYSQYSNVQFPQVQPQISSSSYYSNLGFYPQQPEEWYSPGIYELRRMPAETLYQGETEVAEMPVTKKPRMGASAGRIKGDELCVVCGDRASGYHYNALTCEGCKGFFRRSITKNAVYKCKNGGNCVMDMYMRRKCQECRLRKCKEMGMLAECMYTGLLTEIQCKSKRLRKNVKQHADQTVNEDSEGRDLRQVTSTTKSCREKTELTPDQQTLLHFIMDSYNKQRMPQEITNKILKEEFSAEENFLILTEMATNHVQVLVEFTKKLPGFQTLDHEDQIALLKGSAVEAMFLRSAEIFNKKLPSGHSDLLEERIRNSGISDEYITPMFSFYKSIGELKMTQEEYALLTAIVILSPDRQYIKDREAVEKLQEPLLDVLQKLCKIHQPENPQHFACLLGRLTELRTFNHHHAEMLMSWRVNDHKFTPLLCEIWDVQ
Test: OT_FXR_FXRSRC1_0480: Odyssey Thera (OT) 8-hour HEK293T Protein-Complementation Assay for Farnesoid X receptor/SRC-1 Co-activator (AID 2283383)
Settings: not given
Method in brief: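 Binding of FXR to coactivator SRC-1 was read as fluorescence from a reconstituted split reporter in HEK293T cells, 8 h after chemical addition. Only increases in signal versus DMSO were fit.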

| SMILES | outcome | AC50 |
| --- | --- | --- |
| N#CCCCCC#N | inactive |  |
| O=C(NCNC(=O)NC1C(=O)NC(=O)N1CO)NC1C(=O)NC(=O)N1CO (centres undefined) | inactive |  |
| CC(Cc1ccc(C(C)(C)C)cc1)CN1C[C@@H](C)O[C@@H](C)C1 (some centres undefined) |  | 11.3 µM (active) |
| O=C1Nc2ccc(Cl)cc2C(c2ccccc2)=NC1O (centres undefined) | inactive |  |

Target: Bile acid receptor (Homo sapiens) (UniProt Q96RI1)
Test: OT_FXR_FXRSRC1_1440: Odyssey Thera (OT) 24-hour HEK293T Protein-Complementation Assay for Farnesoid X receptor/SRC-1 Co-activator (AID 2283384)
Settings: not given
Method in brief: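 Protein-fragment complementation: FXR and SRC-1 fused to reporter fragments that reassemble on interaction, read by fluorescence intensity. Human HEK293T cells measured 24 h post-dose; positive-direction fit versus DMSO.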

| SMILES | outcome |
| --- | --- |
| N#CCCCCC#N | inactive |
| O=C(NCNC(=O)NC1C(=O)NC(=O)N1CO)NC1C(=O)NC(=O)N1CO (centres undefined) | inactive |
| CC(C)(O)C#N | inactive |
| O=C1Nc2ccc(Cl)cc2C(c2ccccc2)=NC1O (centres undefined) | inactive |

Target: Retinoic acid receptor RXR-alpha (Homo sapiens) (UniProt P19793)
Sequence (P19793 whole entry, looked up): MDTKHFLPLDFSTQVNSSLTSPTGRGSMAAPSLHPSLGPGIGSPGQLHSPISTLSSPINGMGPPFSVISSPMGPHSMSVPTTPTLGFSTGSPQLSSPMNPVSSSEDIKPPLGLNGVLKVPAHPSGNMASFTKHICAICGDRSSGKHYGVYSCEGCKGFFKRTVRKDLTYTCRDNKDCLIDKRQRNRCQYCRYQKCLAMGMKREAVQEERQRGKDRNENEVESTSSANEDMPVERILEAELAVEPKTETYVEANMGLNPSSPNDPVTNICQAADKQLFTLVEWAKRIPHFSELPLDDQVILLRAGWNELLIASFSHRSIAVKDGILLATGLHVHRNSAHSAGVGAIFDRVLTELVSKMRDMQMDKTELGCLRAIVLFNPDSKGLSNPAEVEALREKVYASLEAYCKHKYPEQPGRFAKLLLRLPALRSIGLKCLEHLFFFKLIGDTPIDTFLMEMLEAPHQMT
Test: OT_NURR1_NURR1RXRa_0480: Odyssey Thera (OT) 8-hour HEK293T Protein Complementation Assay for Nurr1/retinoid X receptor (RXR) (AID 2283385)
Settings: not given
Method in brief: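 Interaction of Nurr1 with RXRα read as reconstituted reporter fluorescence in a HEK293T fragment-complementation system, 8 h post-treatment; increase over DMSO baseline analysed.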

| SMILES | outcome | AC50 |
| --- | --- | --- |
| N#CCCCCC#N | inactive |  |
| CC(C)(c1cc(Cl)c(O)c(Cl)c1)c1cc(Cl)c(O)c(Cl)c1 |  | 74.7 µM (active) |
| O=C(NCNC(=O)NC1C(=O)NC(=O)N1CO)NC1C(=O)NC(=O)N1CO (centres undefined) | inactive |  |
| CC(Cc1ccc(C(C)(C)C)cc1)CN1C[C@@H](C)O[C@@H](C)C1 (some centres undefined) |  | 66.8 µM (active) |
| O=CNC(N1CCN(C(NC=O)C(Cl)(Cl)Cl)CC1)C(Cl)(Cl)Cl (centres undefined) | inactive |  |
| CC(C)(O)C#N | inactive |  |
| Cc1ccc(OP(=O)(Oc2ccc(C)cc2)Oc2ccc(C)cc2)cc1 (tested in a mixture with another compound) |  | 15.5 µM (active) |
| c1ccc(P(c2ccccc2)c2ccccc2)cc1 | inactive |  |
| CCOC(=O)COc1ccc(Cl)cc1Cl | inactive |  |
| O=C1Nc2ccc(Cl)cc2C(c2ccccc2)=NC1O (centres undefined) | inactive |  |

Target: Retinoic acid receptor RXR-alpha (Homo sapiens) (UniProt P19793)
Test: OT_NURR1_NURR1RXRa_1440: Odyssey Thera (OT) 24-hour HEK293T Protein Complementation Assay for Nurr1/retinoid X receptor (RXR) (AID 2283386)
Settings: not given
Method in brief: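 Gain in fluorescence, fitted relative to DMSO, reflects Nurr1–RXRα association in HEK293T cells after 24 h dosing. Bait and prey are each linked to a reporter-protein fragment that reassembles on interaction.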

| SMILES | outcome | AC50 |
| --- | --- | --- |
| CC(C)c1ccc(O)cc1 | inactive |  |
| CC(C)(c1cc(Cl)c(O)c(Cl)c1)c1cc(Cl)c(O)c(Cl)c1 |  | 78.1 µM (active) |
| O=C(NCNC(=O)NC1C(=O)NC(=O)N1CO)NC1C(=O)NC(=O)N1CO (centres undefined) |  | 78 µM (active) |
| CCC1CCC(=O)O1 (centres undefined) | inactive |  |
| C=CCN(CC=C)C(=O)C(Cl)Cl | inactive |  |
| CC[N+](=O)[O-] | inactive |  |
| CC(Cc1ccc(C(C)(C)C)cc1)CN1C[C@@H](C)O[C@@H](C)C1 (some centres undefined) |  | 81 µM (active) |
| CC(C)(O)C#N | inactive |  |
| Cc1ccc(OP(=O)(Oc2ccc(C)cc2)Oc2ccc(C)cc2)cc1 (tested in a mixture with another compound) | inactive |  |
| c1ccc(P(c2ccccc2)c2ccccc2)cc1 | inactive |  |
| CCOC(=O)COc1ccc(Cl)cc1Cl | inactive |  |
| O=C1Nc2ccc(Cl)cc2C(c2ccccc2)=NC1O (centres undefined) | inactive |  |

Target: Peroxisome proliferator-activated receptor gamma (Homo sapiens) (UniProt P37231)
Sequence (P37231 whole entry, looked up): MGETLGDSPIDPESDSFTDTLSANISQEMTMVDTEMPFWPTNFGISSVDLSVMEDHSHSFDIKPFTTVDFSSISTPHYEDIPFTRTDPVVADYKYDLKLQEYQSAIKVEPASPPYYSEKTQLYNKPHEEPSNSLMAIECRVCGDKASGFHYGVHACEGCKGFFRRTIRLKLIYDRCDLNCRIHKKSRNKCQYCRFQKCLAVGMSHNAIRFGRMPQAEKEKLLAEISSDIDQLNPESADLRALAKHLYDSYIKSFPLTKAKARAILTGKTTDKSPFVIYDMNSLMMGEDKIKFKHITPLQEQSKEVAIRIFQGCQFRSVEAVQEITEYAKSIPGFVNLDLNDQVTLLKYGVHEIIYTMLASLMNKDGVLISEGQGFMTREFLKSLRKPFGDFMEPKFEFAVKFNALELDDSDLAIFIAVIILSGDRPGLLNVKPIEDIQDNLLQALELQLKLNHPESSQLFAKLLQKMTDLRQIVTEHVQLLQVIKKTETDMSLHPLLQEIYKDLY
Test: OT_PPARg_PPARgSRC1_0480: Odyssey Thera (OT) 8-hour Protein-Complementation Assay for Peroxisome Proliferator-activated Receptor Gamma / SRC-1 Co-activator (AID 2283387);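 further: nuclear to cytoplasmic split Venus YFP fluorescence ratio reporting PPARg SRC-1 interaction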
Settings: not given
Method in brief: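 Protein-fragment complementation in HEK293T: Venus YFP halves (residues 1-158, 159-239, mutated to IFP1/IFP2) fused to PPARg/SRC-1. 8 h exposure; N/C ratio at 488 nm; DMSO negative control.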

| SMILES | outcome |
| --- | --- |
| N#CCCCCC#N | inactive |
| CC(C)c1ccc(O)cc1 | inactive |
| CC(C)(c1cc(Cl)c(O)c(Cl)c1)c1cc(Cl)c(O)c(Cl)c1 | inactive |
| O=C(NCNC(=O)NC1C(=O)NC(=O)N1CO)NC1C(=O)NC(=O)N1CO (centres undefined) | inactive |
| C=CCN(CC=C)C(=O)C(Cl)Cl | inactive |
| CC[N+](=O)[O-] | inactive |
| CC(Cc1ccc(C(C)(C)C)cc1)CN1C[C@@H](C)O[C@@H](C)C1 (some centres undefined) | inactive |
| O=CNC(N1CCN(C(NC=O)C(Cl)(Cl)Cl)CC1)C(Cl)(Cl)Cl (centres undefined) | inactive |
| CC(C)(O)C#N | inactive |
| CC(C)C#N | inactive |
| Cc1ccc(OP(=O)(Oc2ccc(C)cc2)Oc2ccc(C)cc2)cc1 (tested in a mixture with another compound) | inactive |
| c1ccc(P(c2ccccc2)c2ccccc2)cc1 | inactive |
| O=C1Nc2ccc(Cl)cc2C(c2ccccc2)=NC1O (centres undefined) | inactive |

Target: Peroxisome proliferator-activated receptor gamma (Homo sapiens) (UniProt P37231)
Test: OT_PPARg_PPARgSRC1_1440: Odyssey Thera (OT) 24-hour Protein-Complementation Assay for Peroxisome Proliferator-activated Receptor Gamma/ SRC-1 Co-activator (AID 2283388);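 further: nuclear to cytoplasmic ratio of reconstituted Venus YFP fluorescence in fixed imaged cells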
Settings: not given
Method in brief: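 Cells carrying the PPARg/SRC-1 fragment-complementation reporter receive compound for 24 hours, are fixed and counterstained with Draq5, then imaged. Increased nuclear relative to cytoplasmic YFP fluorescence above DMSO baseline indicates binding activity.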

| SMILES | outcome |
| --- | --- |
| N#CCCCCC#N | inactive |
| CC(C)c1ccc(O)cc1 | inactive |
| CC(C)(c1cc(Cl)c(O)c(Cl)c1)c1cc(Cl)c(O)c(Cl)c1 | inactive |
| O=C(NCNC(=O)NC1C(=O)NC(=O)N1CO)NC1C(=O)NC(=O)N1CO (centres undefined) | inactive |
| C=CCN(CC=C)C(=O)C(Cl)Cl | inactive |
| CC[N+](=O)[O-] | inactive |
| CC(Cc1ccc(C(C)(C)C)cc1)CN1C[C@@H](C)O[C@@H](C)C1 (some centres undefined) | inactive |
| O=CNC(N1CCN(C(NC=O)C(Cl)(Cl)Cl)CC1)C(Cl)(Cl)Cl (centres undefined) | inactive |
| CC(C)(O)C#N | inactive |
| CC(C)C#N | inactive |
| Cc1ccc(OP(=O)(Oc2ccc(C)cc2)Oc2ccc(C)cc2)cc1 (tested in a mixture with another compound) | inactive |
| c1ccc(P(c2ccccc2)c2ccccc2)cc1 | inactive |
| O=C1Nc2ccc(Cl)cc2C(c2ccccc2)=NC1O (centres undefined) | inactive |

Read-out: not listed separately
Test: CEETOX_H295R_11DCORT: CeeTox H295R High-throughput Steroidogenesis Assay for 11-Deoxycortisol (11DCORT) (AID 2283432; active means hit-call score of the fitted dose curve at least 0.9, where 1 is the maximum; inactive means score below 0.9;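 on AC50: human adrenal H295R cells prestimulated with 10 µM forskolin for 48 h; 11-deoxycortisol secreted into the medium measured by LC-MS/MS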)
Settings: actives raise or lower the signal
Method in brief: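 Adrenal carcinoma line H295R, run per OECD 456 with minor changes, was forskolin-stimulated (10 uM, 48 h) before a 48 h chemical exposure at 0.1% DMSO. Secreted 11-deoxycortisol was quantified by HPLC-MS/MS.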

| SMILES | AC50 | outcome |
| --- | --- | --- |
| CC(Cc1ccc(C(C)(C)C)cc1)CN1C[C@@H](C)O[C@@H](C)C1 (some centres undefined) | 13.8 µM (active) |  |
| O=CNC(N1CCN(C(NC=O)C(Cl)(Cl)Cl)CC1)C(Cl)(Cl)Cl (centres undefined) | 50 µM (active) |  |
| c1ccc(Nc2ccc3ccccc3c2)cc1 |  | inactive |
| Cc1ccc(OP(=O)(Oc2ccc(C)cc2)Oc2ccc(C)cc2)cc1 (tested in a mixture with another compound) |  | inactive |
